# Results reported in PubChem BioAssay AID1878 (Sanford-Burnham Center for Chemical Genomics, 2009).
# Out of some 1,000 compounds screened, about 200 (20%) were called active. Only a sample is shown. Entries with a potency or affinity are not part of this list. Values without a mark were called inactive. No stated cut-off is given here; in the data, active means inhibition above about 55%; inactive means the rest.
# Target: Dual specificity protein phosphatase 3 (Homo sapiens) (UniProt P51452)
# Experiment: VHR1 phosphatase inhibitors, biochemical (AID 1878)
# Conditions: recombinant VHR phosphatase, fluorogenic substrate; at 13.3 µM; hits give high values
# Chain of Dual specificity protein phosphatase 3 (Homo sapiens) (P51452 whole entry, looked up): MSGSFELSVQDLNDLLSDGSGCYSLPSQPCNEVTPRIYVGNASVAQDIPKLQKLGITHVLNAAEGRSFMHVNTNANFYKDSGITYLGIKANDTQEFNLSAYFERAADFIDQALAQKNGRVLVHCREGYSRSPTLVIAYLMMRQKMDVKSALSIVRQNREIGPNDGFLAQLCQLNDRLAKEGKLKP
row,SMILES,inhibition
1,CCOc1cc(/C=C(\C#N)C(=O)Nc2ccccc2C(=O)O)ccc1OC(=O)c1ccc(C)cc1,87.8% (active)
2,CCCC(NC(=O)Cc1c(C)c2cc3c(C)c(C)oc3c(C)c2oc1=O)C(=O)N[C@@H](Cc1ccccc1)C(=O)O (stereo partly specified),68.8% (active)
3,CC1=C(C(=O)OC(C)C)C(c2ccccc2)NC(=O)N1C (stereo unspecified),6.5%
4,O=C(NCCc1cnc[nH]1)Nc1cccc(C(F)(F)F)c1,-4.7%
5,c1ccc(NC2=NCCCS2)cc1,-2.2%
6,O=C(Cn1c(=O)c2cccn2c2ccccc21)NCCCN1CCCCC1,2%
7,Nc1ccc(C(=O)N(CCO)CCO)cc1,4.4%
8,O=C(NCCN1CCOCC1)C(=O)NCC1OCCCN1S(=O)(=O)c1ccc(F)cc1 (stereo unspecified),-15.9%
9,CCc1nn(CC(=O)N2CCN(c3cc(C)ccc3C)CC2)c(=O)c2cc3occc3n12,4.7%
10,CN(C(=O)CSc1cn(CC(=O)N2CCOCC2)c2ccccc12)c1ccccc1,-6.1%
11,CC1CCCN(CCCNC(=O)c2ccc3c(c2)N(Cc2ccccc2F)C(=O)c2ccccc2S3(=O)=O)C1 (stereo unspecified),-12.5%
12,Cn1c2ccccc2c(=O)c2c(=O)n(C3CCCCCC3)c(C3CCCCC3)nc21,95.7% (active)
13,Cc1ccc(NC(=O)COc2cccc(/C=C3\SC(=S)N(CCC(=O)O)C3=O)c2)cc1Cl,79.2% (active)
14,NC(=O)NC(=O)C(Nc1ccc(N2CCCCC2)cc1)c1ccccc1 (stereo unspecified),3.2%
15,O=C(O)CN1C(=O)/C(=C2\C(=O)N(Cc3ccccc3Cl)c3ccccc32)SC1=S,96.7% (active)
16,O=C(O)CCCCC1CCSS1 (stereo unspecified),97.7% (active)
17,CN(C)CCCNC(=S)N(CCCN(C)C)Cc1cc2cc3c(cc2[nH]c1=O)OCO3,-11.5%
18,CSCCC1NC(=S)N(Cc2ccccc2)C1=O (stereo unspecified),-5.4%
19,Cc1nc([N+](=O)[O-])cn1Cc1cccc2ccccc12,-13.3%

row,SMILES,inhibition
1,O=C(NC1CCCCC1)c1cc(-c2ccccc2Cl)on1,3.4%
2,CN(C(=O)COC(=O)c1cc(F)c(F)cc1Cl)c1ccccc1,-7.5%
3,CC1CCCCN1CCCNC(=O)Cn1c(=O)c2cccn2c2ccccc21 (stereo unspecified),-1.3%
4,O=C(O)Cn1nc2c3c(cccc3c1=O)-c1ccccc1-2,-3.4%
5,O=C(Cn1nc(-c2ccccc2)ccc1=O)N1CCCCC1,-1.1%
6,Cc1ccc(-n2cccn2)c([C@@H]2C[C@H]3CN(C)C(=O)[C@]34CCCN24)c1,-6.3%
7,CN(C)C1(CNCC(O)c2ccccc2)CCCCC1 (stereo unspecified),6.5%
8,COc1ccccc1-c1csc(-n2ncc(C#N)c2N)n1,73.9% (active)
9,COCCN(CC1CCCN(C2Cc3ccccc3C2)C1)C(=O)CSC (stereo unspecified),-11.6%
10,CC(C)(C)NC(=S)N1CCC(C(=O)c2ccc(F)cc2)CC1,-7.6%
11,O=C(Nc1ccccc1F)N1CCc2ccccc2C1,-0.6%
12,Cc1cc2nc3s/c(=C/c4ccc(-c5ccccc5C(=O)O)o4)c(=O)n3c2cc1C,74.7% (active)
13,CC(C)N(C)Cc1nnnn1CC(=O)N(C)Cc1ccc(F)cc1,0.7%
14,CC1=CC(=C2C=CC(=O)C=C2)C=C(C)N1C,4.7%
15,CCOC(=O)c1ccc(N/N=C/c2cc(Br)cc([N+](=O)[O-])c2O)cc1,27.8%
16,Brc1ccc(C2=Nc3ccccc3C(c3ccncc3)=NN2)cc1,82.1% (active)
17,CN(Cc1ccccc1)C(=O)COC(=O)COc1ccc(C#N)cc1,-2.2%
18,CC(C)Oc1ccc(C(=O)Nc2ccc(S(=O)(=O)N3CCN(C)CC3)cc2)cc1,-10.6%
19,O=S(=O)(Nc1ccc2ccccc2n1)c1ccccc1Cl,3.5%

row,SMILES,inhibition
1,COc1ccc(C(=O)N2CCCCCCC2)cc1OC1CCN(C(C)C)CC1,-3.1%
2,C=CCNC(=O)N1c2ccccc2Sc2ccccc21,26.2%
3,CN(CC1CCCN(CCc2ccc(F)cc2)C1)C(=O)CCC(N)=O (stereo unspecified),-4.8%
4,CCC1CCCCN1CCCNC(=O)CN1C(=O)COc2ccc(S(=O)(=O)N3CCOCC3)cc21 (stereo unspecified),1.2%
5,O=C(Cn1ncc2c([nH]c3ccccc32)c1=O)N1CCOCC1,16.5%
6,CCOc1ccccc1NC(=O)c1cc(-c2ccncc2)nc2c(Cl)cccc12,34.3%
7,CCOc1cccc(CN2CCCC(N3CCc4ccccc4C3)C2)c1O (stereo unspecified),-11%
8,CC(O)CNc1nc2c(c(=O)n(Cc3ccc(Cl)cc3)c(=O)n2C)n1C (stereo unspecified),27.1%
9,CSc1ncc(C(=O)Nc2cc(C)ccc2C)c(C)n1,-5.1%
10,COc1ccc(NC(=O)NCCN2CCCCC2)cc1,-10.3%
11,COCCNC(=O)c1cccc(OC2CCN(C(C)COc3ccccc3)CC2)c1 (stereo unspecified),-14.8%
12,COc1ccc2c(c1)C(=NNC(=O)c1ccccn1)c1cc(OC)ccc1-2,99.3% (active)
13,COc1cccc(-c2nc(CS(=O)(=O)CC(=O)N3CCCCC3)c(C)o2)c1,-1%
14,CCOc1ccccc1NC(=O)c1nnn(CC(=O)Nc2ccc3c(c2)OCO3)c1N,-0.3%
15,COc1ccccc1CCNC(=O)CNC(=O)c1ccc2ccccc2c1,-4.1%
16,O=c1cc(-c2ccc([N+](=O)[O-])cc2)nc2cc(-c3ccc(Cl)cc3)[nH]n12,97.6% (active)
17,COc1cccc(C2NC(=O)CCC2[N+](=O)[O-])c1OC (stereo unspecified),3.9%
18,COc1ccc(C(=O)OC2CC[C@@]3(C)C4CCC5[C@]6(O)CC(O)[C@@]7(O)C(CN8CC(C)CCC8[C@@]7(C)O)[C@]6(O)C[C@@]53O[C@]24O)cc1OC (stereo partly specified),-10.1%
